Source: PubChem
Only some compounds are listed: those with a hit (about 6.5% of all), similar ones and a draw of the others.
FMDV inh = blocks foot and mouth disease virus; Potency, µM (highest dose often 57.9 µM), most hits filed as inhibitors; AID 1159524; hit rate 1.2% among 410,000; FMDV antiviral cell-based qHTS; calls by dose curve; tested in HEK293T cells; also: read-out not given here; nearly all actives have a fitted effect of over 45% in size
HCMV antiviral = human cytomegalovirus inhibition; HFF cells, HCMV-luciferase reporter, 72 h; active compounds read low; activity change, negative = inhibition, % at 57.5 µM; hit rate 4.5% among 410,000; AID 1259415; in the data active = activity change below about -60%; inconclusive = no clear call, values can overlap the other calls; inactive = above about -39%
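Screen run at 2 compound doses on HFFs infected with reporter HCMV, MOI 1 PFU/cell. Luciferase activity from cell lysates at 72 h post infection gave inhibition relative to buffer-only and Salinomycin wells.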
Vaccinia Venus = vaccinia inhibition (Venus reporter); Vaccinia virus Venus reporter expression, fluorescence; Potency, µM (highest dose often 36.5 µM), usual class: inhibitors; hit rate 0.46% among 330,000; AID 720580; calls by dose curve; tested in A549 cells; also: nearly all actives have a fitted effect of over 30% in size
LASV entry inh = inhibitors of Lassa virus binding or cell entry; Lassa virus pseudotype entry inhibition, cell reporter; hit rate 1.2% among 300,000; Potency, µM (series often up to 37.9 µM), most hits filed as inhibitors; calls by dose curve; tested in HEK293 cells; also: nearly all actives have a fitted effect of over 50% in size
Vaccinia mCherry = vaccinia inhibition (mCherry reporter). Vaccinia virus mCherry reporter infection, fluorescence. Potency, µM (highest dose often 36.5 µM), usual class: inhibitors. AID 720579. hit rate 0.63% among 310,000; calls by dose curve; tested in A549 cells; also: nearly all actives have a fitted effect of over 35% in size
Marburg entry inh = Marburg virus entry inhibition; Marburg virus pseudotyped entry inhibition, cell reporter; Potency, µM (titrated, usually from 37.8 µM), usual class: inhibitors; hit rate 1.8% among 300,000; calls by dose curve; tested in HEK293 cells
Numbers stand for hits; i = inactive; ? = inconclusive; nt = no result shown; + = active, no number; ! = not confirmed by another sample; [ ] = another dose, or the depositor's remark.

SMILES	FMDV inh	HCMV antiviral	Vaccinia Venus	LASV entry inh	Vaccinia mCherry	Marburg entry inh
CC1CN(S(=O)(=O)c2cc(C(=O)NCc3ccncc3)ccc2Cl)CC(C)O1 (configuration not stated)	i	i	nt	nt	nt	nt
CCOc1ccc(CCNC(=O)c2cc3cc4ccc(OC)cc4nc3s2)cc1OCC	i	i	?	i	?	?
CC(C)Oc1ccc(-c2nc(NCC3CCCO3)c3ccccc3n2)cc1 (configuration not stated)	?	-78	i	?	i	?
COc1ccc(C(=O)/C=C/c2ccccc2)c(O)c1	i	-105.5	i	nt	i	nt
O=C1N[C@@H](Cc2ccccc2)C(=O)N2CCC[C@@H]12	i	i	i	?	i	i
COc1ccc(CN2CCCC(n3cc(C(=O)N4CCCCC4)nn3)C2)c(OC)c1OC (configuration not stated)	?	nt	i	nt	i	nt
Cc1ccc(/C=C2/Sc3ccccc3N(CC(=O)NCC3CCCO3)C2=O)cc1 (configuration not stated)	i	nt	i[7.34 µM]	nt	i[7.34 µM]	nt
COc1ccc(NC(=O)COC(=O)Cn2cnc3ccccc32)cc1	i	i	i	i	i	i
O=C(CCCN1C(=O)c2cccc3cccc(c23)C1=O)NCc1ccco1	i	-89	i	nt	i	nt
Cc1ccc(C(C)NC(=S)NC2CCCCC2)c(C)c1 (configuration not stated)	i	-78	nt	nt	nt	nt
CCOC(=O)c1c(C)[nH]c(-c2csc(N)n2)c1C	i	-81	i	?	?	?
C=C(C(=O)c1ccccc1)C(C)C(=C)C(=O)c1ccccc1	?	-100	?	18µM	?	7.9µM
COc1cccc(NC(=O)Cn2cc(S(=O)(=O)Cc3ccccc3F)c3ccccc32)c1	i	i	i	i	i	nt
Cc1ccccc1-c1cccc(CN2CCc3nnc(C(C)NC(=O)c4cccnc4)n3CC2)c1 (configuration not stated)	i	nt	i	nt	i	nt
Cc1nc2ccccn2c(=O)c1CCN1CCC(C(=O)c2ccc(F)cc2)CC1	i	i	i	i	i	6.31µM!
Cc1cc(Cl)c(S(=O)(=O)N2CCCC2)cc1OCC(=O)NC1CCCCC1	?	-96	nt	?	nt	?
CCc1cc(C(=O)N2CCCC(CCC(=O)N3CCN(c4ccccn4)CC3)C2)no1 (configuration not stated)	?	?	i	i	i	i
Cc1ccc(C)c(N(C(=O)c2nsc(Cl)c2Cl)C(C(=O)NC2CCCC2)c2ccc(O)cc2)c1 (configuration not stated)	i	i	?	?	?	?
O=C(C(=O)N1CCC(Cc2ccccc2)CC1)c1ccccc1Br	i	-63	i	nt	?	nt
Cc1cccc(NC(=S)N=Nc2c(O)[nH]c3ccccc23)c1	i	i	?	?	i	?
Cc1cc(NN=Cc2ccccn2)nc2ccccc12	nt	-100	nt	nt	nt	nt
COc1cccc(NC(=O)CSc2nc3ccccc3cc2Cc2ccccc2)c1	nt	i	i	i	i	?
COc1cc(/C=N/NC(=O)c2ccccc2O)ccc1OCC(=O)Nc1ccccc1	i	i	nt	nt	nt	nt
Cc1ccc(F)cc1NC(=O)N1CCN(c2ccnc3cc(Cl)ccc23)CC1	?	-69	nt	nt	nt	nt
CC(=O)[C@@]12C3[C@@H](CCN3C(=O)N[C@H]1c1ccccc1)[C@H]2c1ccccc1 (some centres not stated)	nt	nt	nt	nt	nt	i
SMILES	FMDV inh	HCMV antiviral	Vaccinia Venus	LASV entry inh	Vaccinia mCherry	Marburg entry inh
N#CCCn1c(=O)c(-c2ccccc2)nc2cnc(N3CCOCC3)nc21	i	nt	nt	nt	nt	nt
COc1ccc(NC(=O)Cn2c(=O)n(-c3ccc(CC(=O)NCc4ccco4)cc3)c(=O)c3ccccc32)cc1	i	-62.7	i[7.34 µM]	nt	i[7.34 µM]	nt
COc1ccc(S(=O)(=O)Nc2ccc(C)cc2)cc1N(C)S(=O)(=O)c1ccc(Cl)cc1	nt	-99	18µM	?	?	?
O=c1c2ccccc2nnn1Cc1ccco1	nt	i	nt	nt	nt	nt
CCc1ccc(NC(=O)C2=CC(c3cccs3)=NS(=O)(=O)N2C)cc1	i	-75!	i	i	?	i
CSc1ccc2nnc(-c3ccc(C)cc3)n2n1	nt	nt	i	nt	i	nt
O=C(Nc1nccs1)c1cc2c(s1)CCCCC2	8.9µM	-64	?	?	nt	?
COc1ccc(C=CC(=O)C=CC=Cc2ccccc2)cc1	i	i	i	?	i	?
O=C(c1ccccc1Cl)N(Cc1ccco1)c1ccccn1	i	i	i	i	i	i
C=CCNC(=S)/N=c1/ccccn1CC	i	-98	i	i	i	i
O=S(=O)(c1ccc2c(c1)OCCO2)N1CCN(c2ncnc3sccc23)CC1	?	-91	i	?	?	?
COCCNC(=S)NC1CC2CCCC(C1)N2Cc1cccs1 (configuration not stated)	nt	i	i	i	i	?
COC(=O)[C@@H]1N2C(=O)[C@@H](NC(=O)C(C)Oc3ccccc3)[C@H]2SC1(C)C (some centres not stated)	nt	nt	i	nt	i	nt
Cc1ccc(S(=O)(=O)CC(=O)Nc2cccc(C)n2)cc1	i	i	i	i	i	?
Cc1nc2c(c3c1[nH]c1ccccc13)C(O)CC(C)(C)C2 (configuration not stated)	?	-90	i	?	?	?
CCOc1ccc(NC(=O)CCS(=O)(=O)c2ccc(Br)s2)cc1	i	i	i	?	i	i
Cc1ccc(OC(=O)N(C)C[C@H]2OCc3cn(nn3)CCCC(=O)N([C@@H](C)CO)C[C@@H]2C)cc1	nt	i	nt	nt	nt	nt
CC(=O)Nc1ccc(NC(=O)c2sc(-c3ccccc3)nc2C)cc1	i	i	i	?	i	?
COC(=O)CC=C[C@H](C)[C@@H](OCc1ccccc1Br)C(C)C	nt	nt	nt	?	nt	i
CC(C)(C)NC(=O)CN1C(=O)NC(c2ccccc2)(c2ccccc2)C1=O	i	-81	i	i	i	i
CC(C)(C)Nc1oc(-c2ccccc2)nc1-c1ccc(C(F)(F)F)cc1	nt	nt	nt	nt	nt	i
O=C(Nc1cccnc1)c1cc(Br)c(Br)s1	i	i	i	i	i	i
CCCCn1c(/N=C/c2cc(OC)ccc2O)nc2ccccc21	i	i	3.55µM	i	?	i
CCC(Oc1ccccc1)C(=O)Nc1ccccc1C(=O)N1CCCCC1 (configuration not stated)	?	i	i	?	i	11.2µM
COc1cc(/C=C(\C#N)C(=O)Nc2nnc(C(F)(F)F)s2)ccc1OCc1ccc(C(F)(F)F)cc1C(F)(F)F	nt	nt	nt	14.6µM	nt	i
c1ccc(CNc2nc(CN3CCOCC3)nc3scc(-c4ccccc4)c23)cc1	i	i	i	i	i	?
COC(=O)C1CCN(Cc2ccc3c(c2)CN(C(=O)c2cc(-c4ccc(C)o4)[nH]n2)CCO3)CC1	i	nt	i	nt	i	nt
Nc1ccc(O)cc1C(=O)OCC(=O)C12CC3CC(CC(C3)C1)C2	i	i	i	i	nt	i
CC(C)NS(=O)(=O)c1ccc(OCC(=O)N2CCN(Cc3ccc4c(c3)OCO4)CC2)c(Cl)c1	?	-68	i	?	?	?
